Assay results as given in PubChem BioAssay (NCI).
This is part of a sample that, as a whole, favours compounds with a hit. Of some 83,000 tested, about 20% had one in any assay.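 Cell lines were cultured in 96-well plates, exposed to a single compound concentration, and assessed for percent growth 48 hours later.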 Active and inactive are the calls of the source. The calls were made as follows: active = growth percent below 10; inactive = the rest.

How the values were obtained:
Experiment in all cases: NCI-60 one-dose screen, 48 h (100 = growth as untreated, 0 = no growth, -100 = all killed)
Conditions in all cases: 10 µM unless noted
T-47D breast = test system: T-47D breast
BT-549 breast = test system: BT-549 breast
MDA-MB-435 melanoma = test system: MDA-MB-435 melanoma
SW-620 colon = test system: SW-620 colon
MCF7 breast = test system: MCF7 breast
HCT-116 colon = test system: HCT-116 colon
HCC-2998 colon = test system: HCC-2998 colon
KM12 colon = test system: KM12 colon

Measured: growth

Nc1ccc(-c2csc(-n3[nH]c(=O)ccc3=O)n2)cc1
inactive: T-47D breast 98.5% | BT-549 breast 92% | MDA-MB-435 melanoma 103% | SW-620 colon 104% | MCF7 breast 86.6% | HCT-116 colon 94% | HCC-2998 colon 112% | KM12 colon 104%

O=C(NC(Cc1nnc2n(Cc3ccccc3)c(=O)c3c4c(sc3n12)CCCC4)c1ccccc1)c1ccccc1 (configuration not stated)
inactive: T-47D breast 102% | BT-549 breast 100% | MDA-MB-435 melanoma 105% | SW-620 colon 101% | MCF7 breast 97.9% | HCT-116 colon 81.4% | HCC-2998 colon 108% | KM12 colon 108%

O=C1/C(=C2\SC(=S)N(C3CC3)C2=O)SC(=S)N1C1CC1
inactive: T-47D breast 94.6% | BT-549 breast 97.5% | MDA-MB-435 melanoma 103% | SW-620 colon 98.4% | MCF7 breast 91.6% | HCT-116 colon 100% | HCC-2998 colon 102% | KM12 colon 101%

CC(C)CCN(CCC(C)C)CC(O)c1cc2c(c3ccccc13)CCCC2 (configuration not stated)
inactive: T-47D breast 59% | BT-549 breast 103% | MDA-MB-435 melanoma 98.4% | SW-620 colon 59% | MCF7 breast 78.5% | HCT-116 colon 50.5% | HCC-2998 colon 30.1% | KM12 colon 64.6%

COc1cc(-c2nc3cc(Cl)c(Cl)cc3[nH]2)ccc1OCC(=O)N=Nc1c(O)[nH]c2ccc(Cl)cc12
active: T-47D breast -4.31% | MDA-MB-435 melanoma -57.7% | SW-620 colon -14.2% | MCF7 breast 1.63% | HCT-116 colon -16.2% | HCC-2998 colon -39.2% | KM12 colon 9.24%
inactive: BT-549 breast 12%

C=C1C(=O)O[C@H]2[C@H]1CC/C(COC(=O)c1ccc(C(=O)O)s1)=C\CC[C@@]1(C)O[C@@H]21
inactive: T-47D breast 43% | BT-549 breast 42.9% | MDA-MB-435 melanoma 11.7% | MCF7 breast 13% | HCT-116 colon 11.4% | HCC-2998 colon 61.6% | KM12 colon 55.6%
active: SW-620 colon 4.69%

C=C(C)[C@@H]1CCC[C@]2(C(=O)N3CCN(C)CC3)CC[C@]3(C)[C@@H](CC[C@@H]4[C@@]5(C)CC/C(=N\NC(=O)c6ccncc6)C(C)(C)[C@@H]5CC[C@]43C)[C@@H]12
inactive: T-47D breast 87.7% | BT-549 breast 105% | MDA-MB-435 melanoma 81.8% | SW-620 colon 81.2% | MCF7 breast 50.7% | HCT-116 colon 97.8% | HCC-2998 colon 105% | KM12 colon 85.4%

CCNC(=O)Oc1ccc(/C(=C(/C)Cc2ccc(OC)cc2)c2ccc(OCCN3CCCCC3)cc2)cc1
inactive: T-47D breast 42.5% | BT-549 breast 92.5% | MDA-MB-435 melanoma 68.1% | SW-620 colon 77.8% | MCF7 breast 29.9% | HCT-116 colon 49.2% | HCC-2998 colon 67.9% | KM12 colon 67.8%

S=c1[nH]c(=S)c2c(-c3ccccc3)c(-c3ccccc3)oc2[nH]1
inactive: T-47D breast 91.4% | BT-549 breast 119% | MDA-MB-435 melanoma 97.3% | SW-620 colon 101% | MCF7 breast 94.3% | HCT-116 colon 97.9% | HCC-2998 colon 101% | KM12 colon 102%

COc1ccc(/C=C/C(=O)c2ccc(NC(=O)CSc3nc4c([nH]3)c(=O)n(C)c(=O)n4C)cc2)cc1OC
inactive: T-47D breast 76.9% | BT-549 breast 59% | MDA-MB-435 melanoma 88.5% | SW-620 colon 96.2% | MCF7 breast 40.7% | HCT-116 colon 59.3% | HCC-2998 colon 75.9% | KM12 colon 72.3%

COC(=O)/C=C1/SC(=Nc2ccc([N+](=O)[O-])cc2)N(CCc2c[nH]c3ccc(O)cc23)C1=O
inactive: T-47D breast 53.9% | BT-549 breast 25.7% | MDA-MB-435 melanoma 43.1% | SW-620 colon 85.5% | MCF7 breast 30.6% | HCT-116 colon 14.6% | HCC-2998 colon 20.9% | KM12 colon 41.7%

CCSc1oc(C)nc1[P+](c1ccccc1)(c1ccccc1)c1ccccc1
active: KM12 colon 8.25%
inactive: T-47D breast 14.6% | BT-549 breast 12.4% | MDA-MB-435 melanoma 25.3% | SW-620 colon 32.9% | MCF7 breast 13.7% | HCT-116 colon 14.4% | HCC-2998 colon 29.5%

[2H]C([2H])([2H])Oc1ccc(F)cc1/C=C/C(=O)/C=C(/C=C/c1cc(F)ccc1OC([2H])([2H])[2H])OB(F)F
inactive: T-47D breast 54.2% | BT-549 breast 87.7% | MDA-MB-435 melanoma 70.8% | SW-620 colon 45.1% | MCF7 breast 37% | HCT-116 colon 43.2% | HCC-2998 colon 114% | KM12 colon 101%

CC1=C2[C@@H](CC1)[C@]1(C)O[C@@](C3CCCCC3)(C[C@H]1OC(=O)CO)[C@H]2OC(=O)/C=C/c1ccccc1
inactive: T-47D breast 46.1% | MDA-MB-435 melanoma 95.9% | SW-620 colon 86.5% | MCF7 breast 57.6% | HCT-116 colon 76.3% | HCC-2998 colon 81.8% | KM12 colon 79.6%
active: BT-549 breast -1.1%

CCc1ccc(CCC(=O)Nc2ncc(Cc3cc(Cl)ccc3Cl)s2)o1
inactive: T-47D breast 44% | BT-549 breast 36.4% | SW-620 colon 24.1% | MCF7 breast 14% | HCT-116 colon 17.5% | HCC-2998 colon 19.7% | KM12 colon 20.3%
active: MDA-MB-435 melanoma -42.6%

C[C@H](C(=O)N(CCc1ccc(Cl)c(Cl)c1)Cc1cncs1)[C@@H]1CC[C@H](C[C@H](C)n2cc(CN3CCC(c4ccc(Cl)cc4)CC3)nn2)O1
inactive: T-47D breast 86.6% | BT-549 breast 95.1% | MDA-MB-435 melanoma 98.3% | SW-620 colon 97.5% | MCF7 breast 85.8% | HCT-116 colon 92.5% | HCC-2998 colon 112% | KM12 colon 105%

CNC(=O)c1cc(Oc2cccc3nc(NC(=O)Nc4cc(C(F)(F)F)ccc4Cl)ccc23)ccn1
inactive: T-47D breast 78.1% | BT-549 breast 85% | MDA-MB-435 melanoma 74.1% | SW-620 colon 112% | MCF7 breast 85% | HCT-116 colon 60.1% | HCC-2998 colon 115% | KM12 colon 96.7%

C=C1CC[C@@H]2[C@](C)(COC(C)=O)[C@H](OC(C)=O)CC[C@@]2(C)[C@@H]1CC(Nc1ccc(S(=O)(=O)NC(C)=O)cc1)C1=CCOC1=O (some centres not stated)
active: T-47D breast -3.67% | BT-549 breast -62.6% | MDA-MB-435 melanoma -38.8% | SW-620 colon -65.6% | MCF7 breast -33.6% | HCT-116 colon -63.9% | HCC-2998 colon -12.7% | KM12 colon -34%

CC(=O)OC[C@]12CC[C@@H]([C@@H](C)c3nnc(-c4ccncc4)o3)[C@@H]1[C@H]1CC[C@@H]3[C@@]4(C)CC[C@H](OC(C)=O)C(C)(C)[C@@H]4CC[C@@]3(C)[C@]1(C)CC2
inactive: T-47D breast 66.5% | BT-549 breast 74.6% | MDA-MB-435 melanoma 87% | SW-620 colon 66.3% | MCF7 breast 84.9% | HCT-116 colon 45.2% | HCC-2998 colon 101% | KM12 colon 93.5%

COc1ccc(C2CC(c3cc(OC)c(OC)c(OC)c3)=NO2)cc1OCCCCOc1cc2c(cc1OC)C(=O)N1CCC[C@H]1C=N2 (some centres not stated)
active: BT-549 breast -71.4% | MDA-MB-435 melanoma -58.1% | SW-620 colon -21.9% | MCF7 breast 5.25% | HCT-116 colon 8.33% | HCC-2998 colon -67.3% | KM12 colon -22%
inactive: T-47D breast 11.4%

Cc1ccc(S(=O)(=O)c2nc(-c3ccccc3)oc2Sc2nc3ccccc3s2)cc1
active: HCT-116 colon -1.16%
inactive: T-47D breast 62.7% | BT-549 breast 17.6% | MDA-MB-435 melanoma 54.7% | SW-620 colon 54.7% | MCF7 breast 58% | HCC-2998 colon 107% | KM12 colon 97.2%

O=C(O)COc1ccc(Cl)c(Cl)c1
inactive: T-47D breast 95.7% | BT-549 breast 120% | MDA-MB-435 melanoma 104% | SW-620 colon 109% | MCF7 breast 108% | HCT-116 colon 109% | HCC-2998 colon 106% | KM12 colon 110%

O=C(Cc1ccc(/C=C/C(=O)c2ncc[nH]2)cc1)Nc1cc(C(F)(F)F)cc(C(F)(F)F)c1
inactive: T-47D breast 80.5% | BT-549 breast 99.7% | MDA-MB-435 melanoma 60.1% | SW-620 colon 53.5% | HCC-2998 colon 63% | KM12 colon 38.5%
active: MCF7 breast 7.59% | HCT-116 colon 5.37%

CCS/C(Nc1ccccc1)=C(\C#N)C(=O)Nc1ccc(OC)cc1
active: MDA-MB-435 melanoma -47.9%
inactive: T-47D breast 25.4% | BT-549 breast 40.5% | SW-620 colon 18% | MCF7 breast 19% | HCT-116 colon 14.3% | HCC-2998 colon 55.2% | KM12 colon 31%

Cc1ccc(/C=C(\C#N)n2nnc3cc(F)c(F)cc32)cc1
active: T-47D breast -10.3% | BT-549 breast -18.4% | MDA-MB-435 melanoma -35.4% | SW-620 colon 9.9% | HCT-116 colon -76.6% | HCC-2998 colon -10.6% | KM12 colon 8%
inactive: MCF7 breast 12.6%

COc1ccc(/C=C/C(=O)c2cc3c(N)c(C(=O)Nc4cccc(Cl)c4C)sc3nc2C)cc1
active: BT-549 breast -19% | MDA-MB-435 melanoma -28.2% | MCF7 breast 7.78% | HCT-116 colon 5.3% | HCC-2998 colon 1.15% | KM12 colon 7.8%
inactive: T-47D breast 38.9% | SW-620 colon 13.2%

CCN1CCN(CC(=O)Nc2ccc(-c3cn4c(n3)sc3cc(Oc5ccnc(C(=O)NC)c5)ccc34)cc2)CC1
active: SW-620 colon 8.44% | HCT-116 colon 1.48%
inactive: T-47D breast 32.8% | BT-549 breast 57.2% | MDA-MB-435 melanoma 10.1% | MCF7 breast 80.2% | HCC-2998 colon 117% | KM12 colon 75.6%

Cc1ccnc(Nc2ccc([N+](=O)[O-])c(NCCN3CCOCC3)n2)c1
inactive: T-47D breast 83.9% | BT-549 breast 18.6% | SW-620 colon 27.9% | MCF7 breast 21% | HCC-2998 colon 14.4%
active: MDA-MB-435 melanoma -20.5% | HCT-116 colon -12.9% | KM12 colon 5.83%

NS(=O)(=O)c1ccc(NC(=O)/C(=C\c2ccc(Cl)cc2Cl)NC(=O)c2ccccc2)cc1
inactive: T-47D breast 87.5% | BT-549 breast 89.1% | MDA-MB-435 melanoma 97.7% | SW-620 colon 104% | MCF7 breast 90.1% | HCT-116 colon 97.3% | HCC-2998 colon 103% | KM12 colon 102%
